From publication PMC4336329 (PLoS ONE, 2015) come the findings set out here.

Molecules are shown by their SMILES. Out of some 310,000 compounds screened, about 14,000 (4.5%) showed an effect of 50% or more. The effect is printed as a negative number. What follows is part of a selection rich in strong results, with near analogues and random picks from the rest.
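Note: peak tail current of the secondary pulse compared with the same well before compound.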

Sequence of human ether-à-go-go-related gene (hERG) potassium channel (Q12809 whole entry, looked up): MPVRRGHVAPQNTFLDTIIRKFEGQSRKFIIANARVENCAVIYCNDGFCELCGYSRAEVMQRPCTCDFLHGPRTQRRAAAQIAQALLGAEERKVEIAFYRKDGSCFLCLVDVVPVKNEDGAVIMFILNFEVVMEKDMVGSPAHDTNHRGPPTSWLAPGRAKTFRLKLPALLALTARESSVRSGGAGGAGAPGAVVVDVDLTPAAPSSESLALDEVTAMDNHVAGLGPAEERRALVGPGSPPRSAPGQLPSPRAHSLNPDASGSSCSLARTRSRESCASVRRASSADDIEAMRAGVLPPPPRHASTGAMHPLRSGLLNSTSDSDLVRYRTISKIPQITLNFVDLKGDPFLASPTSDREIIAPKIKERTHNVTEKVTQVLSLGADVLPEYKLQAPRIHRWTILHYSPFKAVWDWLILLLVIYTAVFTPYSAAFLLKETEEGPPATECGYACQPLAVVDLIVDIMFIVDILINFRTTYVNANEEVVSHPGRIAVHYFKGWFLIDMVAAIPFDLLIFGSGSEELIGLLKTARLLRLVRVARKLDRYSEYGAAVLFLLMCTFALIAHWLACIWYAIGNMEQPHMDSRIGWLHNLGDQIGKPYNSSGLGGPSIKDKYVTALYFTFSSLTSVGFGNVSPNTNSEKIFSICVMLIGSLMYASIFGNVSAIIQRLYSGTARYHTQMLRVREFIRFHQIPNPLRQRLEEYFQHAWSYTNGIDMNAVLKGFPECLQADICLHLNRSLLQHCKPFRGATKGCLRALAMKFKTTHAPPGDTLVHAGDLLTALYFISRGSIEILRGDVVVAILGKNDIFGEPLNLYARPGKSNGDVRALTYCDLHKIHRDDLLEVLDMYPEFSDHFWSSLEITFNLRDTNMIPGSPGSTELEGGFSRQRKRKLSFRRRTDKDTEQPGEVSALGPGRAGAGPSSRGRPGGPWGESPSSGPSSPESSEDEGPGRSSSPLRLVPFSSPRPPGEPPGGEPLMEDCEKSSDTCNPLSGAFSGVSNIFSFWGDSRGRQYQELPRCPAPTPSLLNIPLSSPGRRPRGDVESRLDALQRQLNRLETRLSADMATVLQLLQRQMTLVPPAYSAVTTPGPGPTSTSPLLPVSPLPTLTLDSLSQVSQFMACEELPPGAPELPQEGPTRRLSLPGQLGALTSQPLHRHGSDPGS

The assay has as its target human ether-à-go-go-related gene (hERG) potassium channel (human, UniProt Q12809). Description: primary screen, population patch clamp on CHO cells stably expressing hERG; higher = less effect of the substance.
`CC1(c2ccccc2)NC(=O)N(CC(=O)Nc2ccc(Cl)c(S(=O)(=O)N3CCCCC3)c2)C1=O` (stereo not drawn): the “hERG current change (%, negative = inhibition) at 10uM” value amounted to -8.09%. The result for `COc1ccc(CNCc2cc3c(cc2[N+](=O)[O-])OCO3)cc1.O=C(O)C(=O)O` reads -40.8%. Then `COCCCNC(=O)c1c(N)n(-c2ccc(S(N)(=O)=O)cc2)c2nc3ccccc3nc12`, with 0.473%; and `CCC(=O)n1nc(-c2ccco2)nc1N`, with 10.8%; and `O=C(NC1CC(=O)N(c2cccc(F)c2)C1)N1CCN(C(=O)c2ccco2)CC1` (stereo not drawn), with -26.1%. For `COc1ccc(CN2CCSCC2)c(OC)c1C`, the “hERG current change (%, negative = inhibition) at 10uM” value came to 13.5%.

Regarding `CN1C2CCC1CC(NC(=O)CSc1ccc(Cl)cc1)C2` (stereo not drawn), the “hERG current change (%, negative = inhibition) at 10uM” value came out at -8.94%. Regarding `CCOC(=O)c1nc(C)sc1-c1ccnn1S(=O)(=O)c1ccccc1C(F)(F)F`, the “hERG current change (%, negative = inhibition) at 10uM” value is listed as -25.1%. Turning to `COCC(C)n1c(C)cc(C(=O)CN2C(=O)NC3(CCCCC3C)C2=O)c1C` (stereo not drawn), the “hERG current change (%, negative = inhibition) at 10uM” value came out at -8.29%. The result for `CCOc1ccc(C(=O)OCc2nnc(-c3cccs3)o2)cc1OC` reads -54.9%; that for `CCN1CCCC1CNC(=O)c1ccc(Sc2ccccc2Cl)c([N+](=O)[O-])c1` (stereo not drawn), -64.1%.

As for `O=[N+]([O-])c1ccccc1/C=C/C=N/n1c(-c2ccc(Cl)cc2)n[nH]c1=S`, the “hERG current change (%, negative = inhibition) at 10uM” value stood at 17.5%. Then `Cc1cc(=O)oc2ccc(OCC(=O)N(Cc3ccc(F)cc3)Cc3ccco3)cc12`, with -58.8%. As to `CN(CC(O)COCc1ccc2c(c1)OCO2)C1CCCCC1.Cl` (stereo not drawn), the “hERG current change (%, negative = inhibition) at 10uM” value is on record as -20.6%. Then `COc1ccc(/C=C2\SC(=O)N(CCNC(=O)Cc3coc4cc(C)ccc34)C2=O)cc1OC`, with 4.76%; and `COc1ccccc1NS(=O)(=O)c1ccc2oc(=S)[nH]c2c1`, with 2.14%; and `COC(=O)c1ccc(NS(=O)(=O)c2ccc(-c3cc(C)no3)s2)cc1`, with 10.5%.

With `CCOC(=O)N1CCC(N2CCCC(CO)(Cc3cccc(OC)c3)C2)CC1` (stereo not drawn), the “hERG current change (%, negative = inhibition) at 10uM” value was -51.7%. As for `CCOC(=O)c1c(C)n(C)c2cc(Br)c(C)cc12`, the “hERG current change (%, negative = inhibition) at 10uM” value came out at 23.3%. As to `CCN1CCN(C(=O)C2CCN(Cc3nc(-c4cccc(Cl)c4)oc3C)CC2)CC1`, the “hERG current change (%, negative = inhibition) at 10uM” value is reported as -42.9%.

Consider `N#CC(C(=O)NC1CC1)c1nc2ccccc2nc1N1CCN(C/C=C/c2ccccc2)CC1` (stereo not drawn), for which the “hERG current change (%, negative = inhibition) at 10uM” value is on record as -58.9%. The result for `O=C(NC1CC(=O)N(c2ccccc2)C1)C(=O)c1c[nH]c2ccccc12` (stereo not drawn) reads -11.1%. Turning to `Cc1ccc(C(=O)N2CCN(c3cc(=O)[nH]nc3-c3ccccc3)CC2)cc1`, the “hERG current change (%, negative = inhibition) at 10uM” value is given as -41.7%. Then `COc1ccc(OC)c(N(CC(=O)Nc2ccc3c(c2)OCCO3)S(C)(=O)=O)c1`, with 9.64%. `Cn1cc(SCC(=O)Nc2nc3ccccc3s2)c2ccccc21`: the “hERG current change (%, negative = inhibition) at 10uM” value is listed as -5.6%. Then `Cc1c(NC(=O)C(C)Sc2ccccc2)c(=O)n(-c2ccccc2)n1C` (stereo not drawn), with -1.92%; and `Cc1ccnn1CC(=O)N/N=C/c1ccc([N+](=O)[O-])s1`, with -3.9%.

`Cn1nnc2ccccc2c1=O`: the “hERG current change (%, negative = inhibition) at 10uM” value is given as 12.5%. Then `CCN(CC)CCCNC(=O)c1cn(CC)c2ccc(S(=O)(=O)N(C)C3CCCCC3)cc2c1=O`, with -75.7%; and `CC1CCN(C(=O)C2CCN(CC(C)c3ccccc3)CC2)CC1.O=C(O)C(=O)O` (stereo not drawn), with -13.5%; and `COc1ccc(CC(=O)Oc2ccc(C)cc2Br)cc1OC`, with 3.25%.

In the case of `CN1N=C(C(=O)N2CCc3c([nH]c4ccccc34)C2c2ccccc2Cl)CCC1=O` (stereo not drawn), the “hERG current change (%, negative = inhibition) at 10uM” value is on record as -36.9%. In the case of `COC(=O)C1=COC(C)C2CN3CCc4c([nH]c5ccccc45)C3CC12` (stereo not drawn), the “hERG current change (%, negative = inhibition) at 10uM” value is on record as -34.3%. For the compound `C(#CCN1CCOCC1)COCc1ccccc1.Cl`, the “hERG current change (%, negative = inhibition) at 10uM” value is on record as 11.1%. The result for `CCc1ccccc1NC(=S)NC1CC2CCCC(C1)N2Cc1cccs1` (stereo not drawn) reads -4.03%; that for `CC(=O)Nc1ccc(S(=O)(=O)NCCc2c[nH]c3ccc(C)cc23)cc1`, 26.2%; that for `C=CCNC(=O)C1(c2ccccc2)CC1(Cl)Cl` (stereo not drawn), -5.1%. Turning to `Cc1nn(CC(=O)Nc2cc(S(=O)(=O)N(C)C)ccc2Cl)c(C)c1[N+](=O)[O-]`, the “hERG current change (%, negative = inhibition) at 10uM” value was found to be -20.9%. The result for `CCOC(=O)C(NCCCCl)c1ccccc1` (stereo not drawn) reads 2.53%; that for `O=C(CSc1ncnc2c1cnn2-c1ccccc1Cl)N1CCN(C(=O)c2ccco2)CC1`, -65.7%. For the compound `OCCC1CN(Cc2ccsc2)CCN1C1CCCC1` (stereo not drawn), the “hERG current change (%, negative = inhibition) at 10uM” value was -9.06%. Take `C[N+](C)(C)CCN(Cc1ccc(Cl)cc1)c1ccccn1.[I-]`: the “hERG current change (%, negative = inhibition) at 10uM” value is -14.4%. The result for `O=c1cc[nH]c2c(C(F)(F)F)cccc12` reads -0.945%; that for `Cc1nc(CN(C)C(=O)C2CCC(=O)N(CCc3cccc(F)c3)C2)cs1` (stereo not drawn), -7.62%; that for `CCOC(=O)c1cnn(-c2nc(CC)nc3sc4c(c23)CCC4)c1N`, 8.44%.

Take `O=C(N/C(=C/c1ccccc1)C(=O)N1CCCCC1)c1ccccc1`: the “hERG current change (%, negative = inhibition) at 10uM” value is listed as 29.9%. Turning to `N#Cc1nc(Cc2cccc3ccccc23)oc1NCCCN1CCOCC1`, the “hERG current change (%, negative = inhibition) at 10uM” value is recorded as -26.3%. The result for `NS(=O)(=O)c1ccc(CCNC(=O)CNS(=O)(=O)c2cccc(Br)c2)cc1` reads 13.2%.

Consider `Cc1cc(Cn2nc(C(=O)NCc3cccc(Br)c3)cc2-c2ccccc2)on1`, for which the “hERG current change (%, negative = inhibition) at 10uM” value is recorded as -20.3%. The result for `CN(C)CCn1cnc2c(c1=N)C(c1ccccc1)c1ccc3ccccc3c1O2` (stereo not drawn) reads -79.2%; that for `CC(C)c1ccc2oc(=O)cc(CN3CCN(c4ccccc4)CC3)c2c1`, -10.4%; that for `Cc1cccc(N2CCN(C(=O)COc3ccc4ccc(=O)oc4c3)CC2)c1C`, 5.66%. The result for `CCCNC(=O)CN(CCc1ccccc1)S(C)(=O)=O` reads 8.94%; that for `CC1C=CCC2C(=O)N(c3ccc(Cl)cc3O)C(=O)C12` (stereo not drawn), -2.47%; that for `CCN1CCCC1CNC(=O)C(=O)Nc1ccccc1OC` (stereo not drawn), -15%. Then `Cc1cccc(CSc2ccc(S(=O)(=O)N3CCCC3)cn2)c1`, with 5.24%.

`CCOc1cc(C(=O)N2CCCN(C)CC2)cc(OCC)c1OCC`: the “hERG current change (%, negative = inhibition) at 10uM” value stood at 14.8%.

As for `CCCCn1c(SCC(=O)NCCOC)nc2ccc(N3CCOCC3)cc2c1=O`, the “hERG current change (%, negative = inhibition) at 10uM” value is listed as -2.94%. Then `CCc1ccc2nc(NC(=O)Cn3cnc4ccccc4c3=O)sc2c1`, with 9.75%; and `COc1ccc(NC(=O)CN2CCN(C(=O)N3CCOCC3)CC2)cc1`, with -14.2%; and `CCN(CC(=O)NC(=O)NCc1ccccc1)Cc1nc2ccccc2c(=O)[nH]1`, with -12.9%.

For `COc1ccc(OCC(NS(=O)(=O)c2ccc(-n3cnnn3)cc2)C(C)C)cc1` (stereo not drawn), the “hERG current change (%, negative = inhibition) at 10uM” value was -52.2%. The result for `Cc1oc2c(C)c3oc(=O)c(CCC(=O)NCCCN4CCOCC4)c(C)c3cc2c1C` reads -6.99%. The result for `CN1CCN(c2ccc(C(=O)NC3CCCCC3)cc2[N+](=O)[O-])CC1` reads -9.83%; that for `CN1CCN(CC(=O)NC23CC4CC(CC(C4)C2)C3)CC1.Cl`, 4.19%. `Cn1nccc1C(=O)N1CCC(Cc2ccccc2)CC1`: the “hERG current change (%, negative = inhibition) at 10uM” value was -9.69%. As to `Cc1ccc(-c2noc(CSc3nc(N)cc(N)n3)n2)cc1`, the “hERG current change (%, negative = inhibition) at 10uM” value was determined as -4.24%. Consider `O=C(CCC(=O)N(CC(=O)NC1CCCC1)c1ccc(F)cc1)Nc1nccs1`, for which the “hERG current change (%, negative = inhibition) at 10uM” value was 4.37%. Then `CCOC(=O)N1CCC(NC(=O)CC2C(=O)NCCN2Cc2ccccc2)CC1` (stereo not drawn), with -1.48%; and `CC(=O)N(Cc1ccc(F)cc1)C1=C(NCCc2ccccc2)C(=O)c2ccccc2C1=O`, with -0.648%. Turning to `COc1cccc(OCc2cc(C(=O)N3CCN(C4CCCCC4)C(=O)C3)no2)c1`, the “hERG current change (%, negative = inhibition) at 10uM” value is given as -3.09%. Consider `CN(CC(=O)Nc1ccccc1Cl)C(=O)CSc1nnc(-c2ccco2)o1`, for which the “hERG current change (%, negative = inhibition) at 10uM” value amounted to -7.79%. `CC1=CC2=NC(=O)CC(C)(C(=O)N(CC(=O)NC3CCCC3)c3cc(C)cc(C)c3)N2C=C1` (stereo not drawn): the “hERG current change (%, negative = inhibition) at 10uM” value came to 17.9%. On to `O=C(NCC1CCCO1)c1ccc2c(=O)n(CC3CCCO3)c(SCC(=O)N3CCCC3)nc2c1` (stereo not drawn), for which the “hERG current change (%, negative = inhibition) at 10uM” value is listed as 3.95%.

For `O=C(Oc1c(-c2ccccc2)c(=O)n2c3c(cccc13)CC2)c1ccccc1`, the “hERG current change (%, negative = inhibition) at 10uM” value was -9.09%. Regarding `O=C(NCc1ccccc1Cl)c1cccc(NC2=NC3CS(=O)(=O)CC3S2)c1` (stereo not drawn), the “hERG current change (%, negative = inhibition) at 10uM” value is listed as 13.1%. In the case of `COc1ccccc1NC(=O)/C(=C\c1cccnc1)NC(=O)c1ccccc1`, the “hERG current change (%, negative = inhibition) at 10uM” value is reported as -65.5%. Consider `COc1ccc(C(=O)CSc2nnc(NC(=O)C3CC(=O)N(c4cccc(OC)c4)C3)s2)cc1` (stereo not drawn), for which the “hERG current change (%, negative = inhibition) at 10uM” value is reported as 15.6%. For `O=[N+]([O-])c1ccccc1S(=O)(=O)N1CCN(C2CCN(Cc3ccccc3)CC2)CC1`, the “hERG current change (%, negative = inhibition) at 10uM” value was -51.9%. Then `O=C(COc1ccc(Br)cc1)N1CCN(Cc2ccc3c(c2)OCO3)CC1`, with -53.9%; and `O=C(/C=C/c1cccc([N+](=O)[O-])c1)N1CCN(S(=O)(=O)c2cccs2)CC1`, with -62.2%; and `COc1ccc2nc(C)cc(Nc3ccc(C(=O)O)cc3)c2c1`, with 39.5%. As to `O=C(OCC1OC(n2ccc(=O)[nH]c2=O)C(Cl)C1O)c1ccccc1` (stereo not drawn), the “hERG current change (%, negative = inhibition) at 10uM” value is reported as -9.37%. For `O=C(CSc1nccn1-c1ccc(Cl)cc1)N1CCCc2ccccc21`, the “hERG current change (%, negative = inhibition) at 10uM” value was determined as -11.7%. Turning to `CCOC(=O)c1cccc(NC(=O)CSc2nnc(-c3ccoc3C)n2CCOC)c1`, the “hERG current change (%, negative = inhibition) at 10uM” value turned out to be -19.7%. Consider `O=C(NC(NC1CCS(=O)(=O)C1)C(=O)c1ccccc1)c1ccc(Cl)cc1` (stereo not drawn), for which the “hERG current change (%, negative = inhibition) at 10uM” value is -51.6%. Then `COc1ccc(C(c2nnnn2Cc2ccccc2)N2CCN(C(=O)c3ccco3)CC2)cc1` (stereo not drawn), with -60.6%.
